Reference: the supplement of paper PMC10338343
± gives the standard deviation. Whole data set: some 5,500 sequences, median “pre-steady-state target cleavage rate” near 0.1, cut for the highest 2% near 0.64. Only a selection was taken, and the highest values are over-represented in it overall.

The sequences below were run on MIWI (PIWIL1) piRISC loaded with piRNA #2 (30 nt) (assay: pre-steady-state target cleavage rate (min^-1); MIWI and MILI are mouse PIWI proteins and EfPiwi is from a freshwater sponge; tags in brackets are library labels; higher = faster piRNA-guided slicing of the target). Details: guide: piRNA #2 5'p-UUAGGUAACCCAGUAGAUCCAGAGGAAUUC; auxiliary factor: 500 nM mouse GTSF1.
Experimental: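 Cleave-'n-Seq: a library of target RNAs (target site embedded in constant flanks, ACAGCATTCCGCGTTAGTGATATCCG... 5' flank; DNA-blocked outside the site) at 0.1 nM was incubated with 1 nM active mouse MILI or MIWI piRISC (synthetic 5'-monophosphorylated piRNA guide) with or without 500 nM mouse GTSF1 at 33 °C for 1 min to 16 h. Uncleaved targets were sequenced and normalised to non-target controls, and the pooled three trials were fitted to a burst-and-steady-state model to give the pre-steady-state cleavage rate (min^-1; k3 is constrained to at most 1e-4). Sequence is the target site only; target names encode pairing extent (gX:gY) and contiguous / 1-mismatch / 2-mismatch / bulge geometry. Fits with R² ≤ 0 are excluded.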

Sequence	pre-steady-state target cleavage rate
CUUAAGCUCUCGAUCUACAGGGUUACCUAA	0.185 ± 0.012
GAAUUCCUCUGGAUCUACUGGGUUUGGUAA	0.244 ± 0.061
CUUUUCCUCUGGAUAUACUGGGUUACCUAA	0.628 ± 0.04
GAAUUCCUCUGGAUCUACUGGGUUACCAUA	0.364 ± 0.05
CUAUUCCACUGGAUCUACUGGGUUACGUAA	0.481 ± 0.066
CUAUUCCACUGGAUCUACUGGGUUUCCUAA	0.448 ± 0.066
CUAUUCCUCUGGAUUUACUGGGUUACCUAA	0.529 ± 0.048
CAAUUCCUCUGGUUCUACUGGGAUACCUAA	0.145 ± 0.038
CAAUACCUCUGGUUCUACUGGGUUACCUAA	0.909 ± 0.066
CAAUUCCUCUGGAUUCUACUGGGUUACCUAA	0.473 ± 0.059
CUUAUCCUCUGGAUCAUCUGGGUUACCUAA	0.246 ± 0.028
CAAUUCCUCUGGAUCUACUGAGUUACCUAA	0.869 ± 0.075
CUUAAGGUCUGGAUCUUCUGGGUAACCUAA	0.0193 ± 0.011
GAAUUCCUCUGGAUCUACUGGCAUACCUAA	0.00471 ± 0.003
CUAUUCCUCUCCAUCUACUGGGUUACCUAA	0.647 ± 0.051
CAAUUCCUCUGGCUCUACUGGGUUACCUAA	0.66 ± 0.04
CAAUUGCUCUGGAUCUACUGGGUUACCAAA	0.429 ± 0.071
CUUAUCCUCUGGAUCUACUGGGUUACCUAA [g2:g26:cont:t1A]	0.414 ± 0.063
CAAUUCCUCUCGAUCUACUCGGUUACCUAA	0.22 ± 0.022
CUAUGCCUCUGGAUCUACUGGGUUACCUAA	0.275 ± 0.037
GAAUUCCUCUGGAUCUACUCGCUUACCUAA	0.00392 ± 0.0028
CUUUUCCUCUGGAUCUACUGGGUUACGUAA	0.664 ± 0.034
CUAUUCCUCUGGAACUUCUGGGUUACCUAA	0.299 ± 0.036
CUUAAGGUCUGGAUCUUCUGGGUUACCAAA	0.0379 ± 0.015

Sequence	pre-steady-state target cleavage rate
CUUAACGUCUCGAUCUACUGGGUUACCUAA	0.357 ± 0.041
CUUUUCCUCUGGAUCUACUGCGUAACCUAA	0.174 ± 0.032
CUUAACCUCUCGAUCUACUGGGUUACCUUA	0.373 ± 0.034
CUAUUCGUCUGGAUCUACUGGGUUACCAAA	0.36 ± 0.064
CAAUUCCUCUGGAUCUACUGGGUUACCUGAA	0.438 ± 0.14
CUUAACCUCUCGAUCUACUGGCUUACCUAA	0.173 ± 0.016
CUUUUCCUCUCGAUCUACUGGGUUACCUUA	0.539 ± 0.05
CAAAUCCUCUGGAUCUACUGGGUUACCUAA	0.47 ± 0.069
CUAUUCCUCGGAUCUACUGGGUUACCUAA	0.447 ± 0.083
CUUUUUCCUCUGGAUCUACUGGGUUACCUAA	0.308 ± 0.046
CUAUUCCUCUGGAUUCUACUGGGUUACCUAA	0.346 ± 0.047
CUUAAGGUCUGGUUCUAGUGGGUUACCUAA	0.0776 ± 0.014
CAAUUCCUCUCGAUCAACUGGGUUACCUAA	0.721 ± 0.053
CUUAUCCUCUGGUUCUACUGCGUUACCUAA	0.455 ± 0.04
CUUAUCCUCUGGAUGCUACUGGGUUACCUAA	0.277 ± 0.034
CUAUACCUCUGGAUCUACUGCGUUACCUAA	0.732 ± 0.066
CAAUUCCUCAGGUUCUACUGGGUUACCUAA	0.709 ± 0.054
CUUAUCCUCUGGAUCUACUGGGUUACCGUAA	0.344 ± 0.063
CAAUUCCUCUGGUUCUACUGGGUUACCUUA	0.475 ± 0.066
CUAUUCCUCUGGAUCUACUGCGUUACGUAA	0.539 ± 0.08
CAAUUCCUCUGGAUCUACUGGGUUACCAUAA	0.588 ± 0.078
CUUAAGGACUGGAUCUACUGGGUUAACUAA	0.116 ± 0.042
CAAUUCCUCUGGAUUUACUGGGUUACCUAA	0.681 ± 0.062
CUAAUCCUCUCGAUCUACUGGGUUACCUAA	0.631 ± 0.042

Sequence	pre-steady-state target cleavage rate
CUUAAGGUAUGGAUCUACUGGGUUACCUAA	0.323 ± 0.035
CAAUUCCUCUGGAAGUACUGGGUUACCUAA	0.651 ± 0.044
CUAUUCCUCUUGAUCUACUGGGUUACCUAA	0.767 ± 0.04
CUUAAGGUGACGAUCUACUGGGUUACCUAA	0.0052 ± 0.0036
CAAUUCCUCUCGAUCUACUGGGUUACCUUA	0.69 ± 0.056
CUUAAGGACUGGAUCAACUGGCUUACCUAA	0.0268 ± 0.022
CUUAAGGACGGAUCUACUGGGUUACCUAA	0.0543 ± 0.039
CUAUUCCUCUGGAUCUACUGGGUUACGUUA	0.401 ± 0.055
CUUAAGGACUCGAUCUACUGGGUUAGCUAA	0.00705 ± 0.0047
CUAUUCCUCUGCAUCUACUGGGUUACCUAA	0.463 ± 0.04
CUAUUCCUGACGAUCUACUGGGUUACCUAA	0.133 ± 0.023
CUUUUCCUCUGGAUCAACUGGGUUUCCUAA	0.165 ± 0.034
GAAUUCCUCUGCAACUACUGGGUUACCUAA	0.413 ± 0.048
CUUAUCCUCUGGAUCUUCUGGGUAACCUAA	0.0522 ± 0.013
GAAUUCCUCUGAUCUACUGGGUUACCUAA	0.454 ± 0.062
CAAUUCCUGUGGAUCUACUGGGUUACGUAA	0.428 ± 0.075
CAAUUCCUCUGGAUCUACUGCGUUACCUAA	0.593 ± 0.069
CAAUUCCACUGGAUCUACUGGGUUACCAAA	0.456 ± 0.083
CUUAAGGUCUGGAACUACUGGCUUACCUAA	0.027 ± 0.022
CUAUUCCUCUCGUUCUACUGGGUUACCUAA	0.75 ± 0.077
CAAUUCCAUCUGGAUCUACUGGGUUACCUAA	0.568 ± 0.064
CUUAACCUCUGGAUGUUCUGGGUUACCUAA	0.244 ± 0.019
CUUAACCUGCUGGAUCUACUGGGUUACCUAA	0.356 ± 0.036
CUUAUCCUCUGGAUCUACAGGGUUUCCUAA	0.119 ± 0.02

Sequence	pre-steady-state target cleavage rate
GAUUUCCUCUGGUUCUACUGGGUUACCUAA	0.524 ± 0.046
GAAUUCCUCUGGAUCUACUGGGUUACAUAA	0.64 ± 0.057
CUAUUCCAUCUGGAUCUACUGGGUUACCUAA	0.537 ± 0.053
CUUAAGGUCUGGAACUAGUGGGUUACCUAA	0.0577 ± 0.017
CUUUUCCUCUGGAUCUACUGGGUUACAUAA	0.738 ± 0.042
CAAUUCCUCUGGAUCUACUGGGUUACCAUA	0.518 ± 0.076
CUUUUCCUCUUGAUCUACUGGGUUACCUAA	0.705 ± 0.039
GUAUUCCUCAGGAUCUACUGGGUUACCUAA	0.0863 ± 0.033
CUAUUCCUCUGGAUCUACUGGGUUACCUAA [g2:g28:cont:t1A]	0.388 ± 0.062
CUUAAGGAGAGGAUCUACUGGGUUACCUAC [g2:g20:cont:t1C]	0.0183 ± 0.0054
GAAUUCCUCAGGUUCUACUGGGUUACCUAA	0.539 ± 0.049
GAAAUCCUCUGGUUCUACUGGGUUACCUAA	0.624 ± 0.05
GAAUUCCUCUCGAUCUACUGGGUUACGUAA	0.581 ± 0.067
CUUAUCCUCUCGAUCUACUGGGUUACCUUA	0.436 ± 0.032
CUUUUCCUCUGGAUCUACUGGGAUUCCUAA	0.087 ± 0.033
CAAUUGCUCUGGAUCUACUGGGUUACGUAA	0.536 ± 0.067
CUAUUCCUCUGGCAUCUACUGGGUUACCUAA	0.399 ± 0.1
GAAUUCCUCUCGAUCUACUGGGUUACCUUA	0.629 ± 0.069
CUAUUCCUCUGGCUCUACUGGGUUACCUAA	0.612 ± 0.042
CUUAAGGAGUGGAUCUACUGGGUUACCGAA	0.0437 ± 0.018
CUAUACCUCAGGAUCUACUGGGUUACCUAA	0.465 ± 0.051
CUAUUCCUCUGGAACUACUGGGUUACGUAA	0.47 ± 0.031
